About 83,000 compounds went through this panel and 20% of them were active in at least one assay; those are over-represented in the sample as a whole.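 Results are percent growth after 48 hours of single-concentration exposure. 100 means growth as in untreated cells, lower positive values show inhibition; negative values down to -100 show cell death.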 Values without a mark were called inactive. Calls of active or inactive are those of the source. How the source made its calls: active means growth percent below 10; inactive means the rest.
Assays:
Assay in all cases: NCI-60 one-dose screen, 48 h (100 = growth as untreated, 0 = no growth, -100 = all killed)
HCT-15 colon = details: 10 µM unless noted
HT29 colon = details: 10 µM unless noted
SNB-75 CNS = details: 10 µM unless noted
SNB-19 CNS = details: 10 µM unless noted
U251 CNS = details: 10 µM unless noted
PC-3 prostate = details: 10 µM unless noted
SK-MEL-5 melanoma = details: 10 µM unless noted
UACC-62 melanoma = details: 10 µM unless noted
LOX IMVI melanoma = details: 10 µM unless noted
SK-MEL-28 melanoma = details: 10 µM unless noted
SK-MEL-2 melanoma = details: 10 µM unless noted
EKVX NSCLC = details: 10 µM unless noted
SN12C renal = details: 10 µM unless noted
UO-31 renal = details: 10 µM unless noted
ACHN renal = details: 10 µM unless noted
A498 renal = details: 10 µM unless noted
CCRF-CEM leukemia = details: 10 µM unless noted
MOLT-4 leukemia = details: 10 µM unless noted
CAKI-1 renal = details: 10 µM
TK-10 renal = details: 10 µM unless noted

Structure (SMILES) | growth (HCT-15 colon) | growth (HT29 colon) | growth (SNB-75 CNS) | growth (SNB-19 CNS) | growth (U251 CNS) | growth (PC-3 prostate) | growth (SK-MEL-5 melanoma) | growth (UACC-62 melanoma) | growth (LOX IMVI melanoma) | growth (SK-MEL-28 melanoma) | growth (SK-MEL-2 melanoma) | growth (EKVX NSCLC) | growth (SN12C renal) | growth (UO-31 renal) | growth (ACHN renal) | growth (A498 renal) | growth (CCRF-CEM leukemia) | growth (MOLT-4 leukemia) | growth (CAKI-1 renal) | growth (TK-10 renal)
CCCCC(=O)Nc1nc2ccc(SCCC)cc2s1 | 43.6% | 18% | 33.2% | 64.4% | 39.9% | 47.8% | 42.7% | 43.3% | 43.2% | 64.8% | 50.1% | 59.7% | 50.1% | 37.5% | 75.1% | 9.34% (active) | 44% | 29.8% | – | –
Nc1ncnc2c1c(-c1ccc(Oc3ccccc3)cc1)nn2C[C@H]1SSC[C@@H]1O | 65.7% | 5.36% (active) | 37.3% | 66.5% | 45.9% | 64% | -73.9% (active) | -66.7% (active) | 11.9% | -29.4% (active) | -46.5% (active) | 25.3% | 54.5% | 17.4% | 33.4% | 27.9% | -15.8% (active) | -51.2% (active) | – | –
COc1ccc(C(=O)NC(=O)Nc2ccc3c(c2)NC(=O)/C3=C\c2[nH]c(C)c(C(=O)O)c2C)cc1 | 93.5% | 45.1% | 73.7% | 80.3% | 52.9% | 86.1% | 87.1% | 91.3% | 82.5% | 102% | 93.8% | 81.7% | 73% | 80.4% | 52.6% | 95.9% | 64% | 25.2% | – | –
Nc1ncnc2c1c(-c1ccc(Oc3ccccc3)cc1)nn2C[C@@H]1SSC[C@H]1O | 70.4% | 13.2% | 2.29% (active) | 40.6% | 26.5% | 55.7% | -59.6% (active) | -70.4% (active) | 10.7% | 31.4% | -14.4% (active) | 33.2% | 23.3% | 0.587% (active) | 11.6% | -5.51% (active) | 32.9% | 0.449% (active) | – | –
Nc1nccc2c1ccn2-c1ccc(NC(=O)Nc2cccc(C(F)(F)F)c2)cc1 | 90% | 96.1% | 89% | 104% | 80.5% | 70.5% | 93.5% | 91.1% | 87.6% | 101% | 113% | 93.7% | 87.1% | 81.4% | 91.6% | 88.4% | 94.1% | 82.8% | 97.4% | –
c1ccc(CNCCN(CCNCc2ccccn2)Cc2ccc3ccccc3c2)nc1 | 1.52% (active) | 6.31% (active) | 21.2% | 18.3% | 3.09% (active) | -0.81% (active) | -43.1% (active) | -23.4% (active) | 0.713% (active) | 5% (active) | 9.46% (active) | 15.4% | 7.67% (active) | -79.8% (active) | – | -17.5% (active) | 6.8% (active) | -24.3% (active) | -81.8% (active) | –
COc1ccc(-c2nn(-c3cccc(Cl)c3)cc2-c2cc(-c3ccc(Br)cc3)[nH]c(=O)c2C#N)cc1 | 71.1% | 108% | -37.1% (active) | 90.6% | 90% | 86% | 91% | 88% | 69.6% | 99.6% | 122% | 88.4% | 67.9% | 87.3% | 91.8% | 102% | – | 76% | 82.9% | –
FC(F)(F)c1cn(CC2CNC2)c2ncnc(Cl)c12 | 104% | 92.2% | 109% | 99.9% | 105% | 110% | 99.5% | – | 102% | 104% | 103% | 109% | 102% | 102% | – | 112% | 86.7% | 89.9% | – | 104%

Reference: PubChem BioAssay (NCI)
